# Measured values reported in PubChem BioAssay (NCATS).
# Unmarked numbers belong to inactive results. Records with an inconclusive call do not appear. Where a call stands in place of a potency, no number is given. Activity calls are given as the source filed them. Unless noted, calls come from the whole dose curve; as a rule, active = well fitted curve in the direction sought with a large enough effect; inconclusive = small, poorly fitted or top-dose-only effect, or another doubt; inactive = no such curve, though single readings can be large; an effect the other way counts as inactive or inconclusive.
# Experiments:
# [1] = biological target: phosphoglycerate mutase (Leishmania major) (UniProt Q4Q090); experiment: qHTS Validation Assay to Find Inhibitors of Phosphoglycerate Mutase (AID 504548); conditions: Potency: inhibition qHTS; note: potency is the fitted concentration of half-maximal effect
# Outline: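 Luminescent end-point read-out via Kinase-GloPlus after a 10-minute development. Reaction: 1.25nM Leishmania major PGAM with substrate and compound, 45 minutes at room temperature in TEA buffer (pH 7.6) with MgCl2 and Tween-20.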
# [2] = qHTS for Inhibitors of ATXN expression: Validation (AID 588378); note: nearly all actives have a fitted effect of over 75% in size; note: potency is the fitted concentration of half-maximal effect
# Outline: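 Luminescence from an ATXN2-FFLuc reporter in HEK293 cells served as read-out after 24 h compound treatment at 37 degrees C; CellTiter-Fluor fluorescence was recorded first to assess viability.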
# [3] = qHTS for Inhibitors of ATXN expression: Validation of Cytotoxic Assay (AID 588349); note: potency is the fitted concentration of half-maximal effect
# Outline: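 Read-out: ATP-based luminescence (CellTiter Glo) reflecting viability of HEK293 cells after 72 hr incubation at 37 degrees C with a concentration series of each compound.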
# [4] = biological target: DNA dC->dU-editing enzyme APOBEC-3G (Homo sapiens) (UniProt Q9HC16); experiment: qHTS for inhibitors of Vif-A3G interactions: Validation (AID 588379); note: potency is the fitted concentration of half-maximal effect
# Outline: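 HeLa cells stably expressing Vif and A3G-eYFP, 700 cells/well, incubated overnight at 37 deg C, then exposed to compound overnight at 37 deg C. Inhibition of Vif-mediated degradation read as increased yellow fluorescence (Ex 488/Em 500-530) by laser-scanning cytometry.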
# [5] = biological target: Ubiquitin carboxyl-terminal hydrolase 1 (Homo sapiens) (UniProt O94782); experiment: Inhibitors of USP1/UAF1: Pilot qHTS (AID 504865); note: nearly all actives have a fitted effect of over 35% in size; note: potency is the fitted concentration of half-maximal effect
# Outline: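 USP1/UAF1 complex (1nM) preincubated with compound 15 min at room temperature, then Ub-Rho substrate (150nM final) added. Fluorescence read kinetically at 480/540 nm, 6 reads every 60 seconds. Buffer: 50mM HEPES pH 7.8, 0.5mM EDTA, 0.1 mg/ml BSA, 1mM TCEP, 0.01% Tween-20.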
# [6] = biological target: Glucocorticoid receptor (Homo sapiens) (UniProt P04150); experiment: qHTS assay for small molecule agonists of glucocorticoid receptor signaling (AID 588532; active = well fitted curve in the direction sought with a large enough effect in the signal ratio, with a control signal flat; the % refers to the signal ratio); conditions: HeLa MMTV-bla, beta-lactamase ratio, agonist, 18 h; stronger effect = higher value; percent of dexamethasone control, DMSO zero
# Outline: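 Agonist-mode qHTS: GRE-driven beta-lactamase in HeLa cells exposed 18 h to titrated compounds (up to 92 uM), then CCF4 ratio read after 2 h at RT; Hill-fitted EC50, efficacy relative to 0.1 uM dexamethasone.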
# Sequence of phosphoglycerate mutase (Leishmania major) (Q4Q090 1-553): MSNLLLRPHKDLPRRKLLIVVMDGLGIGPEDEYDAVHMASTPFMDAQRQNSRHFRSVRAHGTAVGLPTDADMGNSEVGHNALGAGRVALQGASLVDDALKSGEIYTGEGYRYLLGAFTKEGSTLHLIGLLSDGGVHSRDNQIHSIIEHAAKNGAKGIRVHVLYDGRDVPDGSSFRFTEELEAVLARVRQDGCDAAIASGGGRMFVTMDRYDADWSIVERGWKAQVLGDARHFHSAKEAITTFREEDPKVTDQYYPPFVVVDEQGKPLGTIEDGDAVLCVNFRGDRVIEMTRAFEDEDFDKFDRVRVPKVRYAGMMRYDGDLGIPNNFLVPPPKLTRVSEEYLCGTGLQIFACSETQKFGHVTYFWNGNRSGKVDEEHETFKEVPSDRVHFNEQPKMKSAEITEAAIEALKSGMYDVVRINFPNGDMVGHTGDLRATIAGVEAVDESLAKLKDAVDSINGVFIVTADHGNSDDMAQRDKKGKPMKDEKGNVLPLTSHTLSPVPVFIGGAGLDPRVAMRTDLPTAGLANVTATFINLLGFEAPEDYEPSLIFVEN
# Sequence of Ubiquitin carboxyl-terminal hydrolase 1 (Homo sapiens) (O94782 whole entry, looked up): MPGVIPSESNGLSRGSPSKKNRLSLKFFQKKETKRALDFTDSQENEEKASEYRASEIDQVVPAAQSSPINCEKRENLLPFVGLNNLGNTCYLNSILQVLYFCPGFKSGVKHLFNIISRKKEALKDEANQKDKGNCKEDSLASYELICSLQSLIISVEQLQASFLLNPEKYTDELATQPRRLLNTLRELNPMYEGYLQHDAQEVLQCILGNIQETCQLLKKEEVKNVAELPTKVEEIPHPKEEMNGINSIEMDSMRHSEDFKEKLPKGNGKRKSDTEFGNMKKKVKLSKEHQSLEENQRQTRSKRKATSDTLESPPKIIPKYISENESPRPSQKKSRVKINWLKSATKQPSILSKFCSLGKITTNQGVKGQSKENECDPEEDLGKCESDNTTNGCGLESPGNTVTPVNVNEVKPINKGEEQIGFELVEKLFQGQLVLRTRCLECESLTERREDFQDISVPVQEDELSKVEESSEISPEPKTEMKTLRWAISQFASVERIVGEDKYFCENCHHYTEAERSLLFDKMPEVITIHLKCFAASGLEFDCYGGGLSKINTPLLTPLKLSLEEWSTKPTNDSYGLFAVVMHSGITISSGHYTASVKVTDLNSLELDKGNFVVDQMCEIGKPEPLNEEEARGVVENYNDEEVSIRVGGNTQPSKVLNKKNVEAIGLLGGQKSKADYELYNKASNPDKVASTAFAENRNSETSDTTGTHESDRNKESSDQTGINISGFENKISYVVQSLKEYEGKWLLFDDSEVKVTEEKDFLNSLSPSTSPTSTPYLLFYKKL
# Sequence of DNA dC->dU-editing enzyme APOBEC-3G (Homo sapiens) (Q9HC16 whole entry, looked up): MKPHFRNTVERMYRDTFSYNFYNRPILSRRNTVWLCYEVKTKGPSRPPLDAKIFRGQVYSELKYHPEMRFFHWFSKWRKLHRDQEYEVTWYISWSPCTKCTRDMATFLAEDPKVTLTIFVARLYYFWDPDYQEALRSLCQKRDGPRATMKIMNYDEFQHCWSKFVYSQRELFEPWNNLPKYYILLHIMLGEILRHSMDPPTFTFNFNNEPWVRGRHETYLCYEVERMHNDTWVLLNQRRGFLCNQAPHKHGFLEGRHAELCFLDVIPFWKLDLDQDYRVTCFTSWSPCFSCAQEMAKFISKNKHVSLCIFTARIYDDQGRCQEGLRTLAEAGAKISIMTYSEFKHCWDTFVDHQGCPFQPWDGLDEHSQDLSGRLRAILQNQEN
# Sequence of Glucocorticoid receptor (Homo sapiens) (P04150 whole entry, looked up): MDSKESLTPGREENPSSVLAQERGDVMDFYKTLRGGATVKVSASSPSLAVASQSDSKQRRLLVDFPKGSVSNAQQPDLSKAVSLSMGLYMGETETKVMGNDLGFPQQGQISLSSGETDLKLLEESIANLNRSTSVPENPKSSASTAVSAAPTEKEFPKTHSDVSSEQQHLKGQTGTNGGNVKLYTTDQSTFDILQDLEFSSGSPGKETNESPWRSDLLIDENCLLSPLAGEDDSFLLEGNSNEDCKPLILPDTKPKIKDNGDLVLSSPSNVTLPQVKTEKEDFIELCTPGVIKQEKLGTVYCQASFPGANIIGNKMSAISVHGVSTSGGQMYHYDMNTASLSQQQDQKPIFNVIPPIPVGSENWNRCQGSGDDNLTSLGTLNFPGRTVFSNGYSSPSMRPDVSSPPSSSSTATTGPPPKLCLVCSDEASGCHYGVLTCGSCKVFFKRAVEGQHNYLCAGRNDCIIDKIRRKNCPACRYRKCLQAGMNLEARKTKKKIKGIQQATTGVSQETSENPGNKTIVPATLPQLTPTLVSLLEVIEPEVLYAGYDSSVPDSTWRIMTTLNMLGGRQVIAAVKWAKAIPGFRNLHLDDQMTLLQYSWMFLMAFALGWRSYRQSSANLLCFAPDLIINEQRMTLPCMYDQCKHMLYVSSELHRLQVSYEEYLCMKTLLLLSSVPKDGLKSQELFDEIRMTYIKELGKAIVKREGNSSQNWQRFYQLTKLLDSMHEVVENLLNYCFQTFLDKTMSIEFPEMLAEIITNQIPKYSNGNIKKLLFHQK
compound,measurement,setting,value
O=[N+]([O-])c1ccc2c(c1)S(=O)(=O)C=C2,Potency,[1],inactive
same,Potency,[2],6.31 µM (active)
Oc1cc2c(cc1O)CN(C(=S)NCCc1ccc(Cl)cc1)CCC2,Potency,[1],inactive
same,Potency,[3],inactive
same,Potency,[2],inactive
same,Potency,[4],inactive
C#CCN1C(C)=C(C(=O)OC)C(c2cccc([N+](=O)[O-])c2)C(C(=O)OCC)=C1C (stereo not given),Potency,[1],inactive
same,Potency,[3],inactive
same,Potency,[2],inactive
O=C1O/C(=C/Br)CCC1c1cccc2ccccc12 (stereo not given),Potency,[1],inactive
same,Potency,[3],31.6 µM (active)
same,Potency,[2],25.1 µM (active)
CCOC(=O)N1CCN(/[N+]([O-])=N/Oc2ccc([N+](=O)[O-])cc2[N+](=O)[O-])CC1,Potency,[1],inactive
same,Potency,[2],inactive
N=C(N)N,Potency,[5],inactive
N#C/C(=C\c1ccc(O)c(O)c1)C(=O)NCc1ccccc1,Potency,[1],inactive
same,Potency,[2],inactive
same,Potency,[4],inactive
CCOc1ccc2nc(S(N)(=O)=O)sc2c1,Potency,[5],inactive
O=C1NC(=O)/C(=C/c2ccc3nccnc3c2)S1,Potency,[1],inactive
same,Potency,[3],inactive
same,Potency,[2],inactive
Fc1ccc(C(OCCCc2cnc[nH]2)c2ccc(F)cc2)cc1,Potency,[1],inactive
same,Potency,[3],inactive
CCCCCCCC/C=C\CCCCCCCC(=O)NCCO,Potency,[1],inactive
same,Potency,[3],inactive
same,Potency,[2],inactive
same,Potency,[4],inactive
CN(C)CCC(c1ccc(Cl)cc1)c1ccccn1 (stereo not given),Potency,[1],inactive
same,Potency,[5],inactive
same,activation,[6],0.717%
O=P(O)(O)C(Cl)(Cl)P(=O)(O)O,Potency,[1],inactive
same,Potency,[3],inactive
same,Potency,[2],inactive
NCC1OC(O[C@H]2[C@H](O)[C@@H](OC3C(O)C(N)CC(N)C3OC3OC(CO)C(O)C(O)C3N)O[C@@H]2CO)C(N)C(O)C1O (stereo not given in full),Potency,[1],inactive
same,Potency,[3],inactive
same,Potency,[2],inactive
C#C[C@]1(O)CC[C@H]2[C@@H]3CCC4=Cc5oncc5CC4(C)[C@H]3CCC21C (stereo not given in full),Potency,[1],inactive
same,Potency,[3],inactive
same,Potency,[2],inactive
CCC1C(=O)OCC1Cc1cncn1C (stereo not given),Potency,[1],inactive
same,Potency,[2],inactive
same,Potency,[4],inactive
O=c1[nH]c2cc(C(F)(F)F)ccc2n1-c1cc(C(F)(F)F)ccc1O,Potency,[1],inactive
same,Potency,[3],inactive
same,Potency,[2],inactive
O=C(O)c1cc([N+](=O)[O-])ccc1NCCCc1ccccc1,Potency,[1],inactive
same,Potency,[2],inactive
same,Potency,[4],inactive
COc1ccc(/C=C/C(=O)Nc2ccccc2C(=O)O)cc1OC,Potency,[1],inactive
same,Potency,[3],inactive
NC(CCCP(=O)(O)O)C(=O)O (stereo not given),Potency,[1],inactive
same,Potency,[3],inactive
same,Potency,[2],inactive
CCCCCCCCCCCCCCCCCC(=O)OC(CC(=O)O)C[N+](C)(C)C (stereo not given),Potency,[1],inactive
same,Potency,[2],inactive
CCCCC/C=C\CC(O)/C=C/c1cccc(CC(O)CCCCO)n1 (stereo not given),Potency,[1],inactive
same,Potency,[3],inactive
same,Potency,[2],inactive
COC(=O)c1c(C)[nH]c(C)c1C(=O)c1ccccc1Cc1ccccc1,Potency,[1],inactive
same,Potency,[3],inactive
same,Potency,[2],inactive
same,Potency,[4],inactive
O=C(O)CNC(=O)C(CS)Cc1ccccc1 (stereo not given),Potency,[1],inactive
same,Potency,[3],inactive
same,Potency,[2],inactive
Cc1nc2sccn2c(=O)c1CCN1CCC(=C(c2ccccc2)c2ccc(F)cc2)CC1,Potency,[1],inactive
same,Potency,[2],inactive
same,Potency,[4],inactive
CCCCCCCCCCCCCCCCCC(=O)NCC(COP(=O)([O-])OCC[N+](C)(C)C)OCC (stereo not given),Potency,[1],inactive
same,Potency,[3],17.8 µM (active)
CCOC(=O)C1=C(C)NC(C)=C(C(=O)OCC)C1c1c(F)c(F)c(F)c(F)c1F,Potency,[1],inactive
same,Potency,[3],inactive
same,Potency,[2],inactive
N#C/C(=C\c1ccc(O)c(O)c1)C(=O)NCCCc1ccccc1,Potency,[1],inactive
same,Potency,[4],inactive
Cc1ccc(O)c(N=Nc2ccccc2)n1,Potency,[1],10.7 µM (active)
same,Potency,[4],10.6 µM (active)
CC1OC1P(=O)(O)O (stereo not given),Potency,[1],inactive
same,Potency,[3],inactive
same,Potency,[2],inactive
O=C(CCN1CCN(CCO)CC1)N1c2ccccc2Sc2ccc(C(F)(F)F)cc21,Potency,[5],inactive
Brc1c(Br)c(Br)c2n[nH]nc2c1Br,Potency,[1],inactive
same,Potency,[3],inactive
CCCC(=O)OC[C@@H](OC(=O)CCC)[C@@H](OC(=O)CCC)[C@H](Cn1c2nc(=O)[nH]c(=O)c-2nc2cc(C)c(C)cc21)OC(=O)CCC,Potency,[5],39.8 µM (active)
CN(C)c1ccc(C(=C2C=CC(=[N+](C)C)C=C2)c2ccccc2)cc1,Potency,[5],50.1 µM (active)
CC1(C)[C@@H](O)CC[C@]2(C)[C@H]3C(=O)C=C4[C@@H]5C[C@@](C)(C(=O)O)CC[C@]5(C)CC[C@@]4(C)[C@]3(C)CC[C@@H]12,Potency,[5],inactive
CCCCC[C@H](O)/C=C/[C@@H]1[C@@H](C/C=C\CCCC(=O)O)[C@@H](O)C[C@H]1O,Potency,[5],inactive
Clc1ccccc1-c1nc(-c2ccncc2)no1,Potency,[5],inactive
Cc1nc2ccccc2n1Cc1ccc(Cl)cc1,Potency,[5],inactive
CC1(C)S[C@@H]2[C@H](NC(=O)[C@H](NC(=O)N3CCN(S(C)(=O)=O)C3=O)c3ccccc3)C(=O)N2[C@H]1C(=O)O,Potency,[5],inactive
C=C(Nc1ccc(OCC)cc1)Nc1ccc(OCC)cc1,Potency,[5],inactive
CCCCCC[C@@H](O)C/C=C\CCCCCCCC(=O)O,Potency,[5],inactive
CN=c1nc(-c2ccccc2)n(-c2ccccc2)s1,Potency,[5],inactive
C[S+](CC[C@H](N)C(=O)O)C[C@H]1O[C@@H](n2cnc3c(N)ncnc32)[C@H](O)[C@@H]1O (stereo not given in full),Potency,[5],inactive
Cc1ccc(O)c(-n2nc3ccccc3n2)c1,Potency,[5],inactive
Nc1ccc(C(=O)O)c(O)c1,Potency,[5],inactive
O=C(O)COc1ccc(C(=O)c2cccs2)c(Cl)c1Cl,Potency,[5],inactive
[O-][n+]1ccccc1SSc1cccc[n+]1[O-],Potency,[5],inactive
Cc1cc(O)c2ccccc2c1O,Potency,[5],inactive
O=C1CN(/N=C/c2ccc(-c3ccc([N+](=O)[O-])cc3)o2)C(=O)N1,Potency,[5],inactive
NC(=O)C(c1ccccc1)(c1ccccc1)[C@@H]1CCN(CCc2ccc3c(c2)CCO3)C1,Potency,[5],inactive
COc1cc(/C=C/C(=O)N2CCN(CC(=O)N3CCCC3)CC2)cc(OC)c1OC,Potency,[5],inactive
O=C(O)[C@H](CC(=O)N1C[C@H]2CCCC[C@H]2C1)Cc1ccccc1,Potency,[5],inactive
c1ccc2sc(SN3CCOCC3)nc2c1,Potency,[5],inactive
Nc1c(CC(=O)O)cccc1C(=O)c1ccc(Br)cc1,Potency,[5],inactive
O=C(O)Cc1ccc(-c2ccccc2)cc1,Potency,[5],inactive
Cc1c(Nc2ncccc2C(=O)O)cccc1C(F)(F)F,Potency,[5],inactive
CC(C(=O)O)c1ccc(C(=O)c2cccs2)cc1 (stereo not given),Potency,[5],inactive
Cc1ccc(C(=O)c2ccc(CC(=O)O)n2C)cc1,Potency,[5],inactive
